# Key:
# Assay in all cases: DAPPL (digital affinity profiling via proximity ligation, sequencing); 10 mM Tris-HCl pH 7.5, 50 mM NaCl, 1 mM DTT, 4% glycerol, room temperature, 30 min; GST-TFs on glutathione beads, 16-mer random dsDNA library, 0.1% formaldehyde crosslink after washing; high values mean tight binding
# Details in all cases: protein: recombinant; tags: N-terminal GST; dsDNA, one strand shown
# ELK1 = target: T1, ELK1 (Homo sapiens, UniProt P19419 1-428)
# T1 sequence: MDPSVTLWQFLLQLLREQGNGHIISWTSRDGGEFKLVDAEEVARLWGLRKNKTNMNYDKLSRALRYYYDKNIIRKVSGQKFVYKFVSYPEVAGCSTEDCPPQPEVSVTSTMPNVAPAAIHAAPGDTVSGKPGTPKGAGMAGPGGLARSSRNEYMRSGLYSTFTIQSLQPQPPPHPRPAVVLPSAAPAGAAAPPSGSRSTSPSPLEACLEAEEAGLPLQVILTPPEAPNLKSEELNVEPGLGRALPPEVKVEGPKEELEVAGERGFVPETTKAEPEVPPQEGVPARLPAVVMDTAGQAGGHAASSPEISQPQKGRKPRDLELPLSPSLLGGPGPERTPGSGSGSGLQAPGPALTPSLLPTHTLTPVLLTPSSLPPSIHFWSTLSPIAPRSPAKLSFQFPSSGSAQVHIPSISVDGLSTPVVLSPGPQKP
# Method in brief: (§1)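 Sequencing on an Illumina NextSeq500 followed washing, crosslinking with 0.1% formaldehyde, proximity ligation (BsaI/T4 ligase, 1 h, 37 °C) and PCR amplification of pools that had been incubated for 30 min at room temperature with 200 nmole of a random double-stranded 16-mer DNA library in Tris/NaCl/DTT/glycerol buffer. Each pool held DNA-barcoded human transcription factors, expressed in yeast as GST fusions and captured on glutathione beads, plus a tag-only sample. Binding signal is a hexamer's read frequency for a factor divided by its frequency in the tag-only sample.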
# GABPA = target: T2, GABPA (Homo sapiens, UniProt Q06546 1-454)
# T2 sequence: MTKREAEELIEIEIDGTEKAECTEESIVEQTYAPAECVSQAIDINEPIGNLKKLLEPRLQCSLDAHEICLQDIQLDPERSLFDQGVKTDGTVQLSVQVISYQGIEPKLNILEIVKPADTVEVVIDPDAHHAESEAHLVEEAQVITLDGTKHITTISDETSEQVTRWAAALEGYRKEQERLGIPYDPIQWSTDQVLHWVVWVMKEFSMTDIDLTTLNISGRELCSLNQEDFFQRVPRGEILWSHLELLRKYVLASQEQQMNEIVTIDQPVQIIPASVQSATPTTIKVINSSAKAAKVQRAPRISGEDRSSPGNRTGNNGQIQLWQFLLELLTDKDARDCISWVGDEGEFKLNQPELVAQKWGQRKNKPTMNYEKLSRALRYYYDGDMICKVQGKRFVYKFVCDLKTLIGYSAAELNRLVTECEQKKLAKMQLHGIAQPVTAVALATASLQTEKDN
# Method in brief: as §1
# ERG = target: T3, ERG (Homo sapiens, UniProt P11308 1-479)
# T3 sequence: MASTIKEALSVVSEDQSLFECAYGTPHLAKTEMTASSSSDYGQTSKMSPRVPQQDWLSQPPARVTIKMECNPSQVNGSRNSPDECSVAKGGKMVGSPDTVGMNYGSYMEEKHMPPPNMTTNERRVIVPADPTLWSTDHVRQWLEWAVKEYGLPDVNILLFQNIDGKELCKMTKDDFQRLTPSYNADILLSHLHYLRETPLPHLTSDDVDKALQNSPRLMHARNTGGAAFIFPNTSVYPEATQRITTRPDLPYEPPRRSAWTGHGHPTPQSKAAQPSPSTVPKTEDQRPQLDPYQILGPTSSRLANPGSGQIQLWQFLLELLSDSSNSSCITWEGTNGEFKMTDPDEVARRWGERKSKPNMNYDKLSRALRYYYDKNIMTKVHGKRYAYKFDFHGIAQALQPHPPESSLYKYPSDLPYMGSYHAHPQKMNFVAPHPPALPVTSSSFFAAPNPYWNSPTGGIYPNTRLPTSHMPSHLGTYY
# Method in brief: as §1
# ELF1 = ELF1 (Homo sapiens, UniProt P32519 1-619)
# Chain of ELF1 (P32519 whole entry): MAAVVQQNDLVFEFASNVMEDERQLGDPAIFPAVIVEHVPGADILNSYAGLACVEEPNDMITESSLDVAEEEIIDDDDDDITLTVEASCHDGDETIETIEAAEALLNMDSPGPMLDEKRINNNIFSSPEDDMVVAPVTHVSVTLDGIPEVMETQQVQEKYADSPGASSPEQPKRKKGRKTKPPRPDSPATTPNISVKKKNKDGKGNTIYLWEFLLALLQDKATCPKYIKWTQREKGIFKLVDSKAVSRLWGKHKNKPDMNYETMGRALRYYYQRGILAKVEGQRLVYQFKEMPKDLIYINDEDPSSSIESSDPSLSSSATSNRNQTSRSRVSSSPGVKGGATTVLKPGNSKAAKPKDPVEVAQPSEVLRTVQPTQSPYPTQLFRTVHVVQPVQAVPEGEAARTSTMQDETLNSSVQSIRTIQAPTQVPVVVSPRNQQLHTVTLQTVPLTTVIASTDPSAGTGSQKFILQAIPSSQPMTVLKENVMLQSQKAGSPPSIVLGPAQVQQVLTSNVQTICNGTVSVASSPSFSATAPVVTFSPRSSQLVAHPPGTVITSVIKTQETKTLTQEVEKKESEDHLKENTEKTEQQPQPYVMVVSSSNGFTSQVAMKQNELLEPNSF
# Method in brief: as §1
# EHF = target: T4, EHF (Homo sapiens, UniProt Q9NZC4 1-300)
# T4 sequence: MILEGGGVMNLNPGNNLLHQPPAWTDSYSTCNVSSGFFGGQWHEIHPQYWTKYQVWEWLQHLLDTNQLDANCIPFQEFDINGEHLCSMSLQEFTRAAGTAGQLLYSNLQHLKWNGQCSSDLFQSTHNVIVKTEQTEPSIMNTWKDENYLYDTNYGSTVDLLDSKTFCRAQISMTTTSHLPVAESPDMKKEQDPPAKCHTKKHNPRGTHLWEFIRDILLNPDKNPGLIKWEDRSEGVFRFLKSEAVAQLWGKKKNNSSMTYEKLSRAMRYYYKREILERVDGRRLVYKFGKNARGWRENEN
# Method in brief: as §1
# SPIB = SPIB (Homo sapiens, UniProt Q01892 1-262)
# Chain of SPIB (Q01892 whole entry): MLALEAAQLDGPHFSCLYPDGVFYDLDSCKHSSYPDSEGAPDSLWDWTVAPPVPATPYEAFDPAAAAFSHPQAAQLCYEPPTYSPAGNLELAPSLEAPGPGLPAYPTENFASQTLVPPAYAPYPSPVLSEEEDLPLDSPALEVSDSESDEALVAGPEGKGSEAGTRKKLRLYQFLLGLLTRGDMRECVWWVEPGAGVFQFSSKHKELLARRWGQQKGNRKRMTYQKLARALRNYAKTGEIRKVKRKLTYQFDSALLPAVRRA
# Method in brief: as §1
# ETV5 = ETV5 (Homo sapiens, UniProt P41161 1-510)
# Chain of ETV5 (P41161 whole entry): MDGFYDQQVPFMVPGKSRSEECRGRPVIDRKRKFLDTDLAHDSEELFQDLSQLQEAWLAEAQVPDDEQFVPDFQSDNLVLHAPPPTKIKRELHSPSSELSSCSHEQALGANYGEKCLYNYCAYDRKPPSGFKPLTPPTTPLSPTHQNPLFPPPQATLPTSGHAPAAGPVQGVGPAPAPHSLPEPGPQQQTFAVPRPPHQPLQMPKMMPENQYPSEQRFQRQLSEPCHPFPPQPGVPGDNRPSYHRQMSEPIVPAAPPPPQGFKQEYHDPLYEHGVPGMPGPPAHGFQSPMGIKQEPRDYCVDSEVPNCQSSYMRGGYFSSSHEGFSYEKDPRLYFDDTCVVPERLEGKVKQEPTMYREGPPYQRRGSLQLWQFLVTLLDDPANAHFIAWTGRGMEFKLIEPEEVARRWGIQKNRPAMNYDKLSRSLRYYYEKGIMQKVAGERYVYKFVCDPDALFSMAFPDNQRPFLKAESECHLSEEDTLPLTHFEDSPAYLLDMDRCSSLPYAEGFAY
# Method in brief: as §1
# ELF4 = ELF4 (Homo sapiens, UniProt Q99607 1-663)
# Chain of ELF4 (Q99607 whole entry): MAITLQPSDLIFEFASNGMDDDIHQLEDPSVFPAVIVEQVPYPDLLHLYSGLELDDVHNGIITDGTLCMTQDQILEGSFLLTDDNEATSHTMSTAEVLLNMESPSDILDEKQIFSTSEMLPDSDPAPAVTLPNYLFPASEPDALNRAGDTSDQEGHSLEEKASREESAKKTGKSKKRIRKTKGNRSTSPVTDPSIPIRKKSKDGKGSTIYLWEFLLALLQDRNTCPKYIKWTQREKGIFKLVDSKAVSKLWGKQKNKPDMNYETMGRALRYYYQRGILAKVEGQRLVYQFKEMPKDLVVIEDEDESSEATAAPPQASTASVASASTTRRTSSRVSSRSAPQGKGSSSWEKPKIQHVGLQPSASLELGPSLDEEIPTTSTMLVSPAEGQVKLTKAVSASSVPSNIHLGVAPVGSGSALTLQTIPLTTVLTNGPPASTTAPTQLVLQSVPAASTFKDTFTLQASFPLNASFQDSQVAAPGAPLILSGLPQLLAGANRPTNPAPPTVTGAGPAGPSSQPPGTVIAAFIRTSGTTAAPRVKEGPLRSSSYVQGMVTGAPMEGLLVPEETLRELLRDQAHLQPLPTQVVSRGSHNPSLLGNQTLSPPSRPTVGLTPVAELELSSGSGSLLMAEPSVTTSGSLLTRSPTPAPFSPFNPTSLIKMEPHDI
# Method in brief: as §1
# ELK4 = target: T5, ELK4 (Homo sapiens, UniProt P28324-2 1-405)
# T5 sequence: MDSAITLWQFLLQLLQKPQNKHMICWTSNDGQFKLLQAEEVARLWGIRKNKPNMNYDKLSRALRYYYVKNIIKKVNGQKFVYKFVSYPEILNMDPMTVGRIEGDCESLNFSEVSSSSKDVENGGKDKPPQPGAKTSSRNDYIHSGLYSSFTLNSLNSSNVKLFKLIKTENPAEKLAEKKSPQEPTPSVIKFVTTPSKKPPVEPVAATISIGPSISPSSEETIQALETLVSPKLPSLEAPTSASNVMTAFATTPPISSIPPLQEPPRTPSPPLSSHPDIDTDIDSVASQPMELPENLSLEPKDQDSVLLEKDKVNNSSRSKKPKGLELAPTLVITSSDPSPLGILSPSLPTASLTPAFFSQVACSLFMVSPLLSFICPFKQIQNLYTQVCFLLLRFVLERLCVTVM
# Method in brief: as §1
# ETV2 = target: T6, ETV2 (Homo sapiens, UniProt O00321 1-342)
# T6 sequence: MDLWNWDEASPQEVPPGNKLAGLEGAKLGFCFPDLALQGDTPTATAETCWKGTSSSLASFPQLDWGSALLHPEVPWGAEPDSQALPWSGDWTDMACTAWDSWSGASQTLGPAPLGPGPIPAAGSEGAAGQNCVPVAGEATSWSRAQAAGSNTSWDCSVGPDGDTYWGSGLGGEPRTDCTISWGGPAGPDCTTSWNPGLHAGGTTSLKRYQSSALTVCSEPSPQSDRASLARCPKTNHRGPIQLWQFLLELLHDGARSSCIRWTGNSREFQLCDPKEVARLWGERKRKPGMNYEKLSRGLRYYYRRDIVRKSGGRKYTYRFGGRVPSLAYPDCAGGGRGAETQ
# Method in brief: as §1
# ETV1 = ETV1 (Homo sapiens, UniProt P50549 1-477)
# Chain of ETV1 (P50549 whole entry): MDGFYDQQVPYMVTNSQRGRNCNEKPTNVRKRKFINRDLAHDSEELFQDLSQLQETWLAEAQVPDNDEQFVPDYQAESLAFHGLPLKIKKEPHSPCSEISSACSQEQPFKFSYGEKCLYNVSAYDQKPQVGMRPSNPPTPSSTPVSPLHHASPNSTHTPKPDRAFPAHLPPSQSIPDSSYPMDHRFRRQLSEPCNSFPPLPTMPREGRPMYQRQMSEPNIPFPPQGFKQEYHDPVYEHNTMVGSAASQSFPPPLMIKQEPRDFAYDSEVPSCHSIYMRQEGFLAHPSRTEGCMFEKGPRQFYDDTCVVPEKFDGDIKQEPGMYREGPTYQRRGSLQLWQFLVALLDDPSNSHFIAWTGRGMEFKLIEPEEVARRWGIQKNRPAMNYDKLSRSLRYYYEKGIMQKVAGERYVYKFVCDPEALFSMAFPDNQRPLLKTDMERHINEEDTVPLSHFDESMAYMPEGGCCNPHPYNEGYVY
# Method in brief: as §1
# ETV3L = target: T7, ETV3L (Homo sapiens, UniProt Q6ZN32 1-361)
# T7 sequence: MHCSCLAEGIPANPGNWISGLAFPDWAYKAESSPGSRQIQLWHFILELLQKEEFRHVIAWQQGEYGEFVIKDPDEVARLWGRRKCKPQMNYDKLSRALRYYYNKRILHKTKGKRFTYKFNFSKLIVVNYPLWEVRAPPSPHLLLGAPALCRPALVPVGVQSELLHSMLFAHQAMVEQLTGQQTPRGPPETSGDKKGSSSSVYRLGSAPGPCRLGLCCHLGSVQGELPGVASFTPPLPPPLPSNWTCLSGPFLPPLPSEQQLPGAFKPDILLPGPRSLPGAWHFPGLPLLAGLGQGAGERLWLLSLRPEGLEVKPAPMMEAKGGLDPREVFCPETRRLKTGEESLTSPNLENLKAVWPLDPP
# Method in brief: as §1
# ETS2 = target: T8, ETS2 (Homo sapiens, UniProt P15036 1-469)
# T8 sequence: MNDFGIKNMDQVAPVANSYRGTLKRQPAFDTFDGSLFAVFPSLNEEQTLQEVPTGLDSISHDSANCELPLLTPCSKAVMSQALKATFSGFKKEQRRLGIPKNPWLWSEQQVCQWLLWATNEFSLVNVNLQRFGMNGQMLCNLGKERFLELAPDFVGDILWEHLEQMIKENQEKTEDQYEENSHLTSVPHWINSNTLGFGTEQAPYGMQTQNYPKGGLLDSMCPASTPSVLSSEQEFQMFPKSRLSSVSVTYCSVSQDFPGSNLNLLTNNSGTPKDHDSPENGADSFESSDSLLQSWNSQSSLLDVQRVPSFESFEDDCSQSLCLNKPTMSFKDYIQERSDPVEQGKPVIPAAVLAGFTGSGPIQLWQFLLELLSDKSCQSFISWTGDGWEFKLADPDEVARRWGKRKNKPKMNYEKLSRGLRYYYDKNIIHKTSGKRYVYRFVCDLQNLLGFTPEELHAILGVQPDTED
# Method in brief: as §1
# SPDEF = target: T9, SPDEF (Homo sapiens, UniProt O95238 1-335)
# T9 sequence: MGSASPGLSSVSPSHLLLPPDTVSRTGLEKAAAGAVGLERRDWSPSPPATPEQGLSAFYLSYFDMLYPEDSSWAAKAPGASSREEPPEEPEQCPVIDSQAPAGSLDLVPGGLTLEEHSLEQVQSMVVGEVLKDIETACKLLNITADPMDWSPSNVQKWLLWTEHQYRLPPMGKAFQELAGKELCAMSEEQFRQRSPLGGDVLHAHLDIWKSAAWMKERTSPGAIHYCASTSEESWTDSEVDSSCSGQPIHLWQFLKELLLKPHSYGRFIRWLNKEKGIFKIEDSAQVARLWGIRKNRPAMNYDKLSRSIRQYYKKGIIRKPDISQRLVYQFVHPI
# Method in brief: as §1
# ETV7 = target: T10, ETV7 (Homo sapiens, UniProt Q9Y603 1-341)
# T10 sequence: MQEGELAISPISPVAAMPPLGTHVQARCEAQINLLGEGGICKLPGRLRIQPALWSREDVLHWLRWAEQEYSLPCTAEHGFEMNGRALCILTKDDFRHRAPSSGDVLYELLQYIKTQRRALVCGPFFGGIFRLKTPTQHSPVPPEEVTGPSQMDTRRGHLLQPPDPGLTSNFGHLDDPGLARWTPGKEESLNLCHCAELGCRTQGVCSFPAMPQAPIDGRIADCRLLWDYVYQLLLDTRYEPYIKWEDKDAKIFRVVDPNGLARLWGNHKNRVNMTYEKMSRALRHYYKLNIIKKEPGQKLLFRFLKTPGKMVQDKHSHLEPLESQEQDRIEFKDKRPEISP
# Method in brief: as §1
# ETV3 = target: T11, ETV3 (Homo sapiens, UniProt P41162-2 1-143)
# T11 sequence: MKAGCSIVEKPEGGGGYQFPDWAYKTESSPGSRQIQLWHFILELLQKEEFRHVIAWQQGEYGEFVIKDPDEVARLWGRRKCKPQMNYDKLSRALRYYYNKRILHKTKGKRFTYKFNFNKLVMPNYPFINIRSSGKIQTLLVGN
# Method in brief: as §1
# ETV6 = ETV6 (Homo sapiens, UniProt P41212 1-452)
# Chain of ETV6 (P41212 whole entry): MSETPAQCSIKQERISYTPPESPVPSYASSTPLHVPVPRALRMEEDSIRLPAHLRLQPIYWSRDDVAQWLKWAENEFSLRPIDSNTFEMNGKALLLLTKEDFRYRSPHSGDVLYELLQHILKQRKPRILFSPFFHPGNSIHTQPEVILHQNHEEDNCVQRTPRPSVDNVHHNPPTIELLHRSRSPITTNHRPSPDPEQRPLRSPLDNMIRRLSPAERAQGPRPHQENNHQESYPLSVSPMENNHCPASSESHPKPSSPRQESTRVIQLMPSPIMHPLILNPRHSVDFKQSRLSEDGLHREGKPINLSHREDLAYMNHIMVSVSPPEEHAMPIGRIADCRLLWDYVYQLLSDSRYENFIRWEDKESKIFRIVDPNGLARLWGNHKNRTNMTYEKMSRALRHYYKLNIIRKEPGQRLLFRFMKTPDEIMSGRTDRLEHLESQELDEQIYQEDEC
# Method in brief: as §1
sequence,measurement,setting,value
CTGGGC,binding signal,ELK1,"1.08 fold enrichment (6-mer frequency, TF over GST control)"
same,binding signal,GABPA,"1.09 fold enrichment (6-mer frequency, TF over GST control)"
same,binding signal,ERG,"1.04 fold enrichment (6-mer frequency, TF over GST control)"
same,binding signal,ELF1,"1.24 fold enrichment (6-mer frequency, TF over GST control)"
same,binding signal,EHF,"1.01 fold enrichment (6-mer frequency, TF over GST control)"
same,binding signal,SPIB,"1.03 fold enrichment (6-mer frequency, TF over GST control)"
same,binding signal,ETV5,"1.04 fold enrichment (6-mer frequency, TF over GST control)"
same,binding signal,ELF4,"1.07 fold enrichment (6-mer frequency, TF over GST control)"
same,binding signal,ELK4,"1.11 fold enrichment (6-mer frequency, TF over GST control)"
same,binding signal,ETV2,"1.13 fold enrichment (6-mer frequency, TF over GST control)"
same,binding signal,ETV1,"1 fold enrichment (6-mer frequency, TF over GST control)"
same,binding signal,ETV3L,"1.12 fold enrichment (6-mer frequency, TF over GST control)"
same,binding signal,ETS2,"1.03 fold enrichment (6-mer frequency, TF over GST control)"
same,binding signal,SPDEF,"1 fold enrichment (6-mer frequency, TF over GST control)"
same,binding signal,ETV7,"1.24 fold enrichment (6-mer frequency, TF over GST control)"
same,binding signal,ETV3,"1.03 fold enrichment (6-mer frequency, TF over GST control)"
same,binding signal,ETV6,"1.03 fold enrichment (6-mer frequency, TF over GST control)"

# From publication PMC7862700, “An all-to-all approach to the identification of sequence-specific readers for epigenetic DNA modifications on cytosine”
